{"source": "paper PMC11006913", "assay_in_all_cases": "PBM; 200 nM protein, PBS", "details_in_all_cases": "dsDNA, one strand shown", "key": {"[1]": {"target": "T1, SIX6 (Homo sapiens, UniProt O95475 114-200, L167I)", "T1 sequence": "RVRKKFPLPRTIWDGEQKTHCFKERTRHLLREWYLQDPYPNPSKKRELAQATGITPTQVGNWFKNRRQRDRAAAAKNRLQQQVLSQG"}, "[2]": {"target": "T2, SIX6 (Homo sapiens, UniProt O95475 114-200, L143V)", "T2 sequence": "T1 sequence with L30V, I54L"}, "[3]": {"target": "T3, SIX6 (Homo sapiens, UniProt O95475 114-200, H141N)", "T3 sequence": "T1 sequence with H28N, I54L"}, "[4]": {"target": "T4, SIX6 (Homo sapiens, UniProt O95475 114-200, T165P)", "T4 sequence": "T1 sequence with T52P, I54L"}, "[5]": {"target": "T5, SIX6 (Homo sapiens, UniProt O95475 114-200, L167M)", "T5 sequence": "T1 sequence with I54M"}, "[6]": {"target": "T6, SIX6 (Homo sapiens, UniProt O95475 114-200, L143M)", "T6 sequence": "T1 sequence with L30M, I54L"}, "[7]": {"target": "T7, SIX6 (Homo sapiens, UniProt O95475 114-200, L143I)", "T7 sequence": "T1 sequence with L30I, I54L"}, "[8]": {"target": "T8, SIX6 (Homo sapiens, UniProt O95475 114-200, T165G)", "T8 sequence": "T1 sequence with T52G, I54L"}, "[9]": {"target": "T9, SIX6 (Homo sapiens, UniProt O95475 114-200, T139Q)", "T9 sequence": "T1 sequence with T26Q, I54L"}, "[10]": {"target": "T10, SIX6 (Homo sapiens, UniProt O95475 114-200, T165A)", "T10 sequence": "T1 sequence with T52A, I54L"}, "[11]": {"target": "T11, SIX6 (Homo sapiens, UniProt O95475 114-200, L167V)", "T11 sequence": "T1 sequence with I54V"}, "[12]": {"target": "T12, SIX6 (Homo sapiens, UniProt O95475 114-200)", "T12 sequence": "T1 sequence with I54L"}, "[13]": {"target": "T13, SIX6 (Homo sapiens, UniProt O95475 114-200, T165I)", "T13 sequence": "T1 sequence with T52I, I54L"}}, "note": "Residue numbers refer to the chain shown, from its start.", "data": [{"sequence": "AGTGATAC", "values": [{"measurement": "binding signal", "setting": "[1]", "result": "11.6 upbm affinity estimate (log intensity, higher = more binding, comparable within an allelic series)"}, {"measurement": "binding signal", "setting": "[2]", "result": "10.5 upbm affinity estimate (log intensity, higher = more binding, comparable within an allelic series)"}, {"measurement": "binding signal", "setting": "[3]", "result": "11.5 upbm affinity estimate (log intensity, higher = more binding, comparable within an allelic series)"}, {"measurement": "binding signal", "setting": "[4]", "result": "9.81 upbm affinity estimate (log intensity, higher = more binding, comparable within an allelic series)"}, {"measurement": "binding signal", "setting": "[5]", "result": "10.9 upbm affinity estimate (log intensity, higher = more binding, comparable within an allelic series)"}, {"measurement": "binding signal", "setting": "[6]", "result": "11.2 upbm affinity estimate (log intensity, higher = more binding, comparable within an allelic series)"}, {"measurement": "binding signal", "setting": "[7]", "result": "10.5 upbm affinity estimate (log intensity, higher = more binding, comparable within an allelic series)"}, {"measurement": "binding signal", "setting": "[8]", "result": "11.6 upbm affinity estimate (log intensity, higher = more binding, comparable within an allelic series)"}, {"measurement": "binding signal", "setting": "[9]", "result": "11.5 upbm affinity estimate (log intensity, higher = more binding, comparable within an allelic series)"}, {"measurement": "binding signal", "setting": "[10]", "result": "11.5 upbm affinity estimate (log intensity, higher = more binding, comparable within an allelic series)"}, {"measurement": "binding signal", "setting": "[11]", "result": "11.4 upbm affinity estimate (log intensity, higher = more binding, comparable within an allelic series)"}, {"measurement": "binding signal", "setting": "[12]", "result": "11.2 upbm affinity estimate (log intensity, higher = more binding, comparable within an allelic series)"}, {"measurement": "binding signal", "setting": "[13]", "result": "11.4 upbm affinity estimate (log intensity, higher = more binding, comparable within an allelic series)"}]}, {"sequence": "AGTTCGGG", "values": [{"measurement": "binding signal", "setting": "[1]", "result": "8.99 upbm affinity estimate (log intensity, higher = more binding, comparable within an allelic series)"}, {"measurement": "binding signal", "setting": "[2]", "result": "9 upbm affinity estimate (log intensity, higher = more binding, comparable within an allelic series)"}, {"measurement": "binding signal", "setting": "[3]", "result": "8.96 upbm affinity estimate (log intensity, higher = more binding, comparable within an allelic series)"}, {"measurement": "binding signal", "setting": "[4]", "result": "9.14 upbm affinity estimate (log intensity, higher = more binding, comparable within an allelic series)"}, {"measurement": "binding signal", "setting": "[5]", "result": "9.03 upbm affinity estimate (log intensity, higher = more binding, comparable within an allelic series)"}, {"measurement": "binding signal", "setting": "[6]", "result": "9.18 upbm affinity estimate (log intensity, higher = more binding, comparable within an allelic series)"}, {"measurement": "binding signal", "setting": "[7]", "result": "9.05 upbm affinity estimate (log intensity, higher = more binding, comparable within an allelic series)"}, {"measurement": "binding signal", "setting": "[8]", "result": "9.12 upbm affinity estimate (log intensity, higher = more binding, comparable within an allelic series)"}, {"measurement": "binding signal", "setting": "[9]", "result": "9.14 upbm affinity estimate (log intensity, higher = more binding, comparable within an allelic series)"}, {"measurement": "binding signal", "setting": "[10]", "result": "8.95 upbm affinity estimate (log intensity, higher = more binding, comparable within an allelic series)"}, {"measurement": "binding signal", "setting": "[11]", "result": "8.74 upbm affinity estimate (log intensity, higher = more binding, comparable within an allelic series)"}, {"measurement": "binding signal", "setting": "[12]", "result": "9.05 upbm affinity estimate (log intensity, higher = more binding, comparable within an allelic series)"}, {"measurement": "binding signal", "setting": "[13]", "result": "8.91 upbm affinity estimate (log intensity, higher = more binding, comparable within an allelic series)"}]}, {"sequence": "ACCGCGCC", "values": [{"measurement": "binding signal", "setting": "[1]", "result": "8.84 upbm affinity estimate (log intensity, higher = more binding, comparable within an allelic series)"}, {"measurement": "binding signal", "setting": "[2]", "result": "8.82 upbm affinity estimate (log intensity, higher = more binding, comparable within an allelic series)"}, {"measurement": "binding signal", "setting": "[3]", "result": "8.81 upbm affinity estimate (log intensity, higher = more binding, comparable within an allelic series)"}, {"measurement": "binding signal", "setting": "[4]", "result": "8.88 upbm affinity estimate (log intensity, higher = more binding, comparable within an allelic series)"}, {"measurement": "binding signal", "setting": "[5]", "result": "8.85 upbm affinity estimate (log intensity, higher = more binding, comparable within an allelic series)"}, {"measurement": "binding signal", "setting": "[6]", "result": "8.81 upbm affinity estimate (log intensity, higher = more binding, comparable within an allelic series)"}, {"measurement": "binding signal", "setting": "[7]", "result": "8.86 upbm affinity estimate (log intensity, higher = more binding, comparable within an allelic series)"}, {"measurement": "binding signal", "setting": "[8]", "result": "8.91 upbm affinity estimate (log intensity, higher = more binding, comparable within an allelic series)"}, {"measurement": "binding signal", "setting": "[9]", "result": "8.95 upbm affinity estimate (log intensity, higher = more binding, comparable within an allelic series)"}, {"measurement": "binding signal", "setting": "[10]", "result": "8.82 upbm affinity estimate (log intensity, higher = more binding, comparable within an allelic series)"}, {"measurement": "binding signal", "setting": "[11]", "result": "8.78 upbm affinity estimate (log intensity, higher = more binding, comparable within an allelic series)"}, {"measurement": "binding signal", "setting": "[12]", "result": "8.78 upbm affinity estimate (log intensity, higher = more binding, comparable within an allelic series)"}, {"measurement": "binding signal", "setting": "[13]", "result": "8.84 upbm affinity estimate (log intensity, higher = more binding, comparable within an allelic series)"}]}, {"sequence": "CGGGGACC", "values": [{"measurement": "binding signal", "setting": "[1]", "result": "8.99 upbm affinity estimate (log intensity, higher = more binding, comparable within an allelic series)"}, {"measurement": "binding signal", "setting": "[2]", "result": "8.83 upbm affinity estimate (log intensity, higher = more binding, comparable within an allelic series)"}, {"measurement": "binding signal", "setting": "[3]", "result": "8.99 upbm affinity estimate (log intensity, higher = more binding, comparable within an allelic series)"}, {"measurement": "binding signal", "setting": "[4]", "result": "8.96 upbm affinity estimate (log intensity, higher = more binding, comparable within an allelic series)"}, {"measurement": "binding signal", "setting": "[5]", "result": "8.97 upbm affinity estimate (log intensity, higher = more binding, comparable within an allelic series)"}, {"measurement": "binding signal", "setting": "[6]", "result": "8.88 upbm affinity estimate (log intensity, higher = more binding, comparable within an allelic series)"}, {"measurement": "binding signal", "setting": "[7]", "result": "8.86 upbm affinity estimate (log intensity, higher = more binding, comparable within an allelic series)"}, {"measurement": "binding signal", "setting": "[8]", "result": "8.9 upbm affinity estimate (log intensity, higher = more binding, comparable within an allelic series)"}, {"measurement": "binding signal", "setting": "[9]", "result": "8.95 upbm affinity estimate (log intensity, higher = more binding, comparable within an allelic series)"}, {"measurement": "binding signal", "setting": "[10]", "result": "8.92 upbm affinity estimate (log intensity, higher = more binding, comparable within an allelic series)"}, {"measurement": "binding signal", "setting": "[11]", "result": "8.99 upbm affinity estimate (log intensity, higher = more binding, comparable within an allelic series)"}, {"measurement": "binding signal", "setting": "[12]", "result": "8.89 upbm affinity estimate (log intensity, higher = more binding, comparable within an allelic series)"}, {"measurement": "binding signal", "setting": "[13]", "result": "8.91 upbm affinity estimate (log intensity, higher = more binding, comparable within an allelic series)"}]}, {"sequence": "GCCAGTCC", "values": [{"measurement": "binding signal", "setting": "[1]", "result": "9.04 upbm affinity estimate (log intensity, higher = more binding, comparable within an allelic series)"}, {"measurement": "binding signal", "setting": "[2]", "result": "8.92 upbm affinity estimate (log intensity, higher = more binding, comparable within an allelic series)"}, {"measurement": "binding signal", "setting": "[3]", "result": "8.9 upbm affinity estimate (log intensity, higher = more binding, comparable within an allelic series)"}, {"measurement": "binding signal", "setting": "[4]", "result": "9.04 upbm affinity estimate (log intensity, higher = more binding, comparable within an allelic series)"}, {"measurement": "binding signal", "setting": "[5]", "result": "8.92 upbm affinity estimate (log intensity, higher = more binding, comparable within an allelic series)"}, {"measurement": "binding signal", "setting": "[6]", "result": "8.89 upbm affinity estimate (log intensity, higher = more binding, comparable within an allelic series)"}, {"measurement": "binding signal", "setting": "[7]", "result": "9.03 upbm affinity estimate (log intensity, higher = more binding, comparable within an allelic series)"}, {"measurement": "binding signal", "setting": "[8]", "result": "9 upbm affinity estimate (log intensity, higher = more binding, comparable within an allelic series)"}, {"measurement": "binding signal", "setting": "[9]", "result": "9.12 upbm affinity estimate (log intensity, higher = more binding, comparable within an allelic series)"}, {"measurement": "binding signal", "setting": "[10]", "result": "8.81 upbm affinity estimate (log intensity, higher = more binding, comparable within an allelic series)"}, {"measurement": "binding signal", "setting": "[11]", "result": "8.95 upbm affinity estimate (log intensity, higher = more binding, comparable within an allelic series)"}, {"measurement": "binding signal", "setting": "[12]", "result": "8.9 upbm affinity estimate (log intensity, higher = more binding, comparable within an allelic series)"}, {"measurement": "binding signal", "setting": "[13]", "result": "8.85 upbm affinity estimate (log intensity, higher = more binding, comparable within an allelic series)"}]}, {"sequence": "GTATGATA", "values": [{"measurement": "binding signal", "setting": "[1]", "result": "11 upbm affinity estimate (log intensity, higher = more binding, comparable within an allelic series)"}, {"measurement": "binding signal", "setting": "[2]", "result": "10.5 upbm affinity estimate (log intensity, higher = more binding, comparable within an allelic series)"}, {"measurement": "binding signal", "setting": "[3]", "result": "11.1 upbm affinity estimate (log intensity, higher = more binding, comparable within an allelic series)"}, {"measurement": "binding signal", "setting": "[4]", "result": "10.1 upbm affinity estimate (log intensity, higher = more binding, comparable within an allelic series)"}, {"measurement": "binding signal", "setting": "[5]", "result": "10.6 upbm affinity estimate (log intensity, higher = more binding, comparable within an allelic series)"}, {"measurement": "binding signal", "setting": "[6]", "result": "11 upbm affinity estimate (log intensity, higher = more binding, comparable within an allelic series)"}, {"measurement": "binding signal", "setting": "[7]", "result": "10.5 upbm affinity estimate (log intensity, higher = more binding, comparable within an allelic series)"}, {"measurement": "binding signal", "setting": "[8]", "result": "11.2 upbm affinity estimate (log intensity, higher = more binding, comparable within an allelic series)"}, {"measurement": "binding signal", "setting": "[9]", "result": "11.2 upbm affinity estimate (log intensity, higher = more binding, comparable within an allelic series)"}, {"measurement": "binding signal", "setting": "[10]", "result": "11 upbm affinity estimate (log intensity, higher = more binding, comparable within an allelic series)"}, {"measurement": "binding signal", "setting": "[11]", "result": "10.9 upbm affinity estimate (log intensity, higher = more binding, comparable within an allelic series)"}, {"measurement": "binding signal", "setting": "[12]", "result": "11 upbm affinity estimate (log intensity, higher = more binding, comparable within an allelic series)"}, {"measurement": "binding signal", "setting": "[13]", "result": "10.9 upbm affinity estimate (log intensity, higher = more binding, comparable within an allelic series)"}]}]}
